Laboratory results from paper PMC5540273 (PLoS ONE, 2017).

Assays:
Conditions in all cases: concentration: 1 μM, replicates: in singlicate; n = 1
[1] = tested on: EPHA2
[2] = tested on: EPHA3
[3] = tested on: EPHA4
[4] = tested on: EPHA5
[5] = tested on: EPHA6
[6] = tested on: EPHA7
[7] = tested on: EPHA8
[8] = tested on: EPHB1
[9] = tested on: EPHB2
[10] = tested on: EPHB3
[11] = tested on: EPHB4
[12] = tested on: EPHB6
[13] = tested on: ERBB2
[14] = tested on: ERBB3
[15] = tested on: ERBB4
[16] = tested on: T1, ERK1
T1 construct: gene MAPK3

[17] = tested on: T2, ERK2
T2 construct: gene MAPK1

[18] = tested on: T3, ERK3
T3 construct: gene MAPK6

[19] = tested on: T4, ERK4
T4 construct: gene MAPK4

[20] = tested on: T5, ERK5
T5 construct: gene MAPK7
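Note: KINOMEscan kinase panel screen.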

SMILES	%Inh [1]	%Inh [2]	%Inh [3]	%Inh [4]	%Inh [5]	%Inh [6]	%Inh [7]	%Inh [8]	%Inh [9]	%Inh [10]	%Inh [11]	%Inh [12]	%Inh [13]	%Inh [14]	%Inh [15]	%Inh [16]	%Inh [17]	%Inh [18]	%Inh [19]	%Inh [20]
COc1cccc(NC(=O)Nc2ccc(C)c(-c3ccc(C(=O)Nc4ccncc4)cc3)c2)c1 [GSK1398474]	1%	5%	15%	2%	13%	13%	25%	10%	4%	18%	8%	26%	0%	0%	25%	7%	0%	7%	1%	0%
O=c1cc(N2CCOCC2)nc2n(Cc3ccccc3F)ccn12 [GSK2297428]	21%	0%	5%	0%	0%	3%	9%	5%	0%	7%	3%	11%	0%	0%	0%	0%	0%	0%	19%	0%
COc1ccc(CSc2nnc(-c3ccc4ncsc4c3)o2)cc1C(F)(F)F	3%	3%	1%	0%	20%	0%	0%	0%	0%	14%	18%	0%	0%	0%	0%	0%	30%	0%	0%	0%
Cc1ccc(NC(=O)Nc2ccc(Cl)c(C(F)(F)F)c2)cc1-c1ccc(C(=O)Nc2ccncc2)cc1 [GSK1398470]	17%	19%	7%	7%	20%	15%	26%	23%	17%	19%	12%	18%	0%	0%	6%	15%	12%	10%	10%	0%
CNc1nc(-c2ccc3c(N)n[nH]c3c2)cc(N2C[C@@H](C(=O)NC3CCCCC3)OC[C@H]2C)n1 [GSK2375584]	0%	0%	8%	0%	1%	8%	13%	7%	0%	11%	14%	0%	27%	15%	24%	0%	1%	0%	8%	0%
Cc1nccc(-c2c(-c3ccc(F)cc3)ncn2CCCN2CCOCC2)n1.Cl [SB-282975]	16%	0%	4%	10%	8%	9%	10%	15%	15%	3%	0%	15%	0%	34%	0%	6%	8%	0%	96.5%	25%
COC(=O)C(Cc1ccccc1)NC(=O)NC1CCN(c2ccnc(Nc3ccc(F)cc3)n2)C1 (stereo not drawn) [GSK1379714]	38%	4%	1%	0%	0%	2%	5%	0%	11%	0%	0%	72%	51%	28%	42%	14%	0%	0%	12%	0%
COc1nccc(-c2c(-c3ccc(F)cc3)ncn2CCCN2CCOCC2)n1 [SB-282852]	0%	10%	0%	0%	0%	0%	0%	0%	0%	0%	0%	17%	40%	46%	4%	0%	0%	0%	0%	0%
COC(=O)c1cccc(NC(=O)NC2CCN(c3ccnc(Nc4ccc(F)cc4)n3)C2)c1 (stereo not drawn) [GSK1379725]	16%	0%	5%	0%	0%	0%	0%	8%	14%	0%	0%	0%	16%	0%	0%	0%	0%	0%	0%	0%
Cl.Cl.Cl.N#Cc1ccc(CCNc2nccc(-c3cccc(CN4CCNCC4)c3)n2)cc1 [GSK2137462]	8%	14%	13%	0%	3%	9%	14%	18%	0%	15%	16%	1%	0%	0%	0%	0%	0%	31%	4%	0%
COc1cc2ncnc(Nc3cccc(Br)c3)c2cc1OC.Cl [GI230329]	13%	33%	0%	0%	41%	7%	12%	20%	9%	1%	21%	3%	97.1%	41%	72%	0%	0%	6%	22%	0%
CC(C)c1ccc(O)cc1Nc1ccnc2ccc(C(F)(F)F)cc12 [GW482059]	0%	0%	19%	0%	20%	0%	3%	9%	0%	13%	0%	0%	10%	0%	0%	0%	0%	0%	0%	0%
Nc1cccc(-c2ccc3c(N)n[nH]c3c2)n1 [GSK2192730]	0%	4%	5%	0%	0%	8%	8%	9%	0%	1%	5%	0%	0%	0%	0%	0%	0%	0%	35%	8%
c1ccc(-c2ccnc3[nH]ccc23)cc1 [SB-693578]	0%	0%	12%	0%	0%	18%	26%	13%	0%	4%	1%	29%	33%	14%	0%	0%	3%	0%	1%	0%
COc1ccc(Nc2nccc(NCCNC(=O)Nc3cc(C)ccc3C)n2)cc1 [GSK1379899]	0%	0%	17%	0%	14%	3%	6%	16%	0%	17%	8%	0%	1%	0%	0%	1%	0%	0%	0%	0%
CCn1c(-c2ccccc2)nc2cnccc21 [SB-733416]	10%	0%	24%	10%	29%	7%	5%	7%	15%	26%	16%	0%	0%	0%	0%	0%	18%	0%	0%	37%
CN1c2ccc(-c3ccc(C(N)=O)cc3)cc2-c2[nH]ncc2S1(=O)=O	0%	0%	0%	4%	5%	0%	0%	0%	0%	5%	18%	23%	12%	14%	14%	0%	4%	0%	0%	0%
CCn1c(-c2c(N)noc2C)nc2cnccc21 [SB-737856]	15%	0%	29%	7%	21%	14%	33%	12%	0%	26%	54%	0%	31%	0%	0%	0%	9%	100%	16%	0%
O=c1cc(N2CCOCC2)nc2n(Cc3cccc(Cl)c3Cl)c3ccccc3n12 [GSK2299009]	8%	5%	14%	1%	6%	19%	25%	26%	61%	20%	0%	33%	6%	0%	10%	0%	15%	26%	45%	0%
Cc1cnc(N)c(/C=C/c2cncc(C(=O)NCCc3ccc(Cl)cc3Cl)c2)c1.Cl [GSK190937]	8%	16%	6%	0%	0%	6%	10%	5%	0%	6%	9%	0%	7%	0%	0%	7%	0%	0%	6%	0%
Cc1ccc(NC(=O)Nc2ccccc2)cc1-c1ccc(C(=O)Nc2ccncc2)cc1 [GSK1398471]	17%	4%	32%	0%	15%	5%	36%	11%	13%	15%	26%	12%	0%	0%	0%	6%	0%	8%	18%	0%
